High-throughput results (PubChem)
JMJD2E inh: JMJD2E (human) inhibition. B2RXH2. JMJD2E catalytic domain, FDH-coupled NADH fluorescence (FDH is formaldehyde dehydrogenase). Potency, µM (top dose mostly 57.1 µM), for inactives: at the highest dose activity change, negative = inhibition, usual class: inhibitors. hit rate 1.6% among 230,000; active means well fitted inhibition curve with a large enough effect, not every such curve was filed as active; inconclusive means small, poorly fitted or top-dose-only effect, or another doubt; inactive means no such curve, though single readings can be large or run the other way;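 further: 0% = wells with enzyme and -100% = buffer wells without enzyme; nearly all actives have a fitted effect of over 50% in size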
Tau fluor cs: counter-screen for tau fibril formation inhibitors; AID 1463; hit rate 0.93% among 280,000; tau K18 P301L Alexa594 fluorescence, heparin fibrillization; Potency, µM (titrated, usually from 57.7 µM), without a hit: at the highest dose activity change, negative = decrease; further: nearly all actives have a fitted effect of over 55% in size
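Human tau K18 P301L (15 uM unlabeled, 0.24 uM Alexa 594-labeled) in 100 mM sodium acetate pH 7 with 20 uM heparin, 6 hr at 37 C. ThT 30 uM added, 1 hr ambient; Alexa 594 FP and total fluorescence read at 555/632 nm.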
Tau fibril ThT: inhibitors of human tau fibril formation, thioflavin T binding; P10636; Potency, µM (highest dose often 57.4 µM), inactives show at the top dose activity, negative = inhibition, usual class: inhibitors; hit rate 2.1% among 270,000; recombinant tau K18 P301L, heparin-induced fibrillization, ThT fluorescence; further: nearly all actives have a fitted effect of over 55% in size
Target sequence (P10636 561-689 P618L limits assumed): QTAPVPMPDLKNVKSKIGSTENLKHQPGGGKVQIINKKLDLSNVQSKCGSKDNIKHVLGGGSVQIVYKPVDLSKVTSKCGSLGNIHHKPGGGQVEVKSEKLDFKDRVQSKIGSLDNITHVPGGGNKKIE
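Using a mix of unlabeled (15 uM) and Alexa 594-labeled (0.24 uM) tau K18 P301L, heparin-triggered fibrillization over 6 hr at 37 C was scored by ThT fluorescence.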
Tau FP inhib: blocks human tau fibril formation measured by polarization. P10636. K18 P301L tau heparin fibrillization, Alexa594 FP, 6 h. Potency, µM (highest dose often 57.7 µM), for inactives: at the highest dose activity, negative = inhibition, usual class: inhibitors. hit rate 0.39% among 280,000. AID 1468; further: nearly all actives have a fitted effect of over 55% in size
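Read-out: fluorescence polarization of Alexa 594-labeled tau (0.24 uM), 555 nm excitation, 632 nm emission. Mixtures held 15 uM unlabeled K18 P301L, compound and 20 uM heparin, pH 7 acetate buffer, incubated 6 hr at 37 C.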
HPGD inh: HPGD (human) dehydrogenase inhibition; P15428; purified HPGD, NADH fluorescence kinetic, PGE2 substrate; Potency, µM, without a hit: at the top dose activity change, negative = inhibition, actives largely listed as inhibitors; hit rate 4.3% among 150,000; AID 894; active means well fitted inhibition curve with a large enough effect, not every such curve was filed as active; inconclusive means small, poorly fitted or top-dose-only effect, or another doubt; inactive means no such curve, though single readings can be large or run the other way
Target sequence (P15428 whole entry, looked up): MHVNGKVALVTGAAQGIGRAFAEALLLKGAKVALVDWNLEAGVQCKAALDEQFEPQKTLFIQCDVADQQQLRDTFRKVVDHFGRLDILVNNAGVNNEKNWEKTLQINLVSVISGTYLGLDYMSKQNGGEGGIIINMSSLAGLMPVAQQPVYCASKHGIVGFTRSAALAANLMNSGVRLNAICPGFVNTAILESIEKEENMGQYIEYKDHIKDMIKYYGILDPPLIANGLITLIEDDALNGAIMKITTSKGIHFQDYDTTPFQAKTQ
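20 nM HPGD preincubated 15 min at room temperature with compound in 50 mM Tris-HCl pH 8, 0.01% Tween 20. Started with 1 mM NAD+ and 30 uM prostaglandin E2; NADH fluorescence (360/450 nm) read 5 times over 30-s intervals, last minus first.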
ALDH1A1 inh: blocks purified human ALDH1A1 activity | P00352 | Purified ALDH1A1, NADH fluorescence, propionaldehyde substrate | Potency, µM (series often up to 75.3 µM), inactives show top-dose activity, negative = inhibition, usual class: inhibitors | hit rate 7.3% among 220,000 | AID 1030; active means well fitted inhibition curve with a large enough effect, not every such curve was filed as active; inconclusive means small, poorly fitted or top-dose-only effect, or another doubt; inactive means no such curve, though single readings can be large or run the other way;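 further: plate controls were no enzyme wells and a reference inhibitor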
* marks the source's active call; other numbers are inactive results; ? = inconclusive; nt = no result shown; [ ] = another dose, or the depositor's remark. An excerpt weighted towards active compounds, which were near 9.9% of everything screened. Unless noted, the call rests on the fitted dose curve; in most records, active means well fitted curve in the direction sought with a large enough effect; inconclusive means small, poorly fitted or top-dose-only effect, or another doubt; inactive means no such curve, though single readings can be large; an effect the other way counts as inactive or inconclusive. Unless noted, on the % scale 0 is the no-effect control and ±100 the full control effect; potency means the concentration at half of the fitted maximal effect.

SMILES | JMJD2E inh | Tau fluor cs | Tau fibril ThT | Tau FP inhib | HPGD inh | ALDH1A1 inh
Cc1ccc(Cn2c(C(=O)O)c(CNCc3ccccc3Cl)c3ccc(C)cc32)cc1 | nt | 18.4% | 16.5% | -5.9% | nt | nt
COc1ccc(NC(=O)c2cccnc2Nc2ccc(OC)cc2)cc1 | 0.7% | 14.1µM*[quencher] | ? | ? | -9.2% | -5.8%
CCOCCCn1c(SCC(=O)OCC)nc2c(sc3ccccc32)c1=O | nt | -10.2% | -3.4% | -2.7% | nt | nt
CCc1cc(C(=O)NNC(=S)Nc2cccc(C)c2)cs1 | 28.6% | -8.1% | -17.1% | 5.7% | -7.6% | ?
COC(=O)C1CSc2[nH]c(=O)sc2C1c1ccc(O)c(OC)c1 (stereo unspecified) | 8.5% | 2.5% | 1.7% | 5.1% | ? | 2.51µM*
CC1=C(C(=O)Nc2ccc(C)cc2C)C(c2cccs2)n2nc(SCc3cccc(C)c3)nc2N1 (stereo unspecified) | nt | 3.6% | -4.4% | -2.8% | nt | nt
CCN(CC)S(=O)(=O)c1ccc(NS(=O)(=O)c2ccc(F)cc2)cc1 | 1.0% | -0.1% | 9.5% | -1.0% | -14.0% | 12.6µM*
COCCCn1c(SCc2cc(=O)[nH]c3ccccc23)nnc1-c1ccco1 | -1.2% | 8.0% | -2.3% | 4.3% | 5.2% | ?
Cc1ccc(N2C(=O)/C(=C/c3ccco3)SC2=S)cc1 | -1.1% | -26.1% | ? | -12.9% | -9.9% | -4.1%
Clc1cccc(CNc2cc(-c3ccccc3)nc3nncn23)c1 | nt | 11.6% | ? | 2.2% | nt | nt
COc1cc(/C=N\NC(=O)c2ccc(Cl)cc2)ccc1Oc1ccc([N+](=O)[O-])cn1 | -5.9% | 4.3% | 1.0% | -1.7% | nt | nt
COc1ccc(NC(=O)CN2C(=O)C(c3ccc(C(C)(C)C)cc3)=NC2(C)C)cc1Cl | nt | -17.9% | 6.9% | ? | nt | nt
COc1cc(-c2nc(Cn3nnc(C(=O)Nc4ccc(C)cc4C)c3C)c(C)o2)cc(OC)c1OC | nt | 8.1% | 16.4% | ? | nt | nt
CCOC(=O)C1=NN(C(=O)c2ccc(OC)cc2)C(O)(c2ccc(Cl)cc2)C1 (stereo unspecified) | -24.9% | -8.6% | ? | 8.4% | -9.0% | 17.8µM*
COc1ccc(S(=O)(=O)N2CCCCC2)cc1NC(=O)CN1CCN(C(C)=O)CC1 | 1.8% | 5.6% | 5.1% | -1.2% | nt | 9.5%
Cc1ccc(NC(=O)C2(c3cccs3)CCOCC2)cc1C | 14.3% | 2.0% | 5.8% | 5.1% | -6.5% | -1.1%
CC(C)(C)C1CCc2c(sc(NC(=O)c3ccco3)c2C(=O)Nc2ccccc2Cl)C1 (stereo unspecified) | nt | -10.1% | -1.9% | ? | nt | nt
Cc1nonc1C(=O)N/N=C/c1ccc(O)c(O)c1 | -1.2% | 8.3% | 5.0% | 4.0% | 31.6µM* | -8.5%
O=C(C[n+]1ccc2ccccc2c1)c1ccc2ccc3ccccc3c2c1 | nt | nt | nt | nt | -6.5% | ?
CCc1ccc(NC(=O)CC2C(=O)N(c3cccc(C)c3)C(=O)N2C2CC2)cc1 (stereo unspecified) | 5.0% | 1.0% | 1.0% | -5.3% | nt | 11.2µM*
O=C(N/N=C\c1cc(Br)cs1)C1COc2ccccc2O1 (stereo unspecified) | -1.6% | -21.0% | ? | -3.1% | -8.3% | 20µM*
O=C(NC(=O)N1CCN(c2ccc(F)cc2)CC1)c1ccccc1 | 2.4% | 1.9% | -0.3% | 2.0% | -3.4% | -1.4%
Cc1ccc2cc(CN(Cc3nnnn3Cc3ccco3)CC3CCCO3)c(=O)[nH]c2c1C (stereo unspecified) | ? | -6.7% | ? | -12.6% | -24.9% | 1.78µM*
CCC(OC(=O)c1nsc(Cl)c1Cl)C(=O)NCc1cccs1 (stereo unspecified) | -6.6% | -7.6% | -0.4% | ? | 25.1µM* | 2.9%
O=C1Nc2ccc(NS(=O)(=O)c3cccs3)c3cccc1c23 | 12.0% | 3.1% | ? | 5.8% | -15.8% | 15.8µM*
C=C(C)COc1ccc(-c2[nH]ncc2Oc2cccc(OC)c2)c(O)c1 | -7.0% | 8.91µM*[quencher] | -15.1% | ? | -17.5% | -30.2%
